Growth inhibition data for 40 compounds are collected here from PubChem BioAssay (NCI).

This is part of a sample that, as a whole, favours compounds with a hit. Of some 79,000 tested, about 15% had one in any assay. A number with no mark means an inactive call. The source made the active and inactive calls. Rule as the data show it: active = growth inhibition above about 70%; inactive = the rest.

The assay can be described thus: NCI Yeast Anticancer Drug Screen. Data for the cln2 rad14 strain (AID 165).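 Also: 0% = growth equal to vehicle treated cultures.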 The conditions noted are these: S. cerevisiae cln2 rad14 strain, at 5.0 µM (retest, dose inferred, filed as 0.5), active compounds read high. The method in brief:
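The screen exposed genetically defined yeast (cln2 rad14) to test compounds and scored growth inhibition relative to vehicle-treated controls.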
With `CC1CCN(CCOC(=O)C(c2ccccc2)C2C=CCCC2)C1C` (stereo not given), the growth inhibition is 16%. With `CC(CCCN(C)Cc1ccccc1)Nc1ccnc2cc(Cl)ccc12` (stereo not given) the figure was 41%. The value for `O=C(/C(Cl)=N/O)c1ccccc1` was 38%; that for `CN(C)C1C[C@@H](O[Si](C)(C)C(C)(C)C)C=C1S(=O)(=O)c1ccccc1` (stereo not given in full) was -14%; that for `Nc1nnc(Cc2ccc(Br)cc2)o1` was 10%. The value for `CSc1nc(C)cc(SCc2ccc(Cl)cc2Cl)n1` was 2%. As for `CC[N](CC)[Ge]([CH2]C)[CH2]C.CC[N](CC)[Ge]([CH2]C)[CH2]C`, the growth inhibition is 48%. With `Cc1c(-c2ccccc2)ccnc1/C=N/NC(=S)Nc1ccc(N(C)C)cc1` the figure was 43%; with `Cc1cc(C)nc(NS(=O)(=O)c2ccc(Nc3c4ccccc4nc4c(C(=O)NC(CO)(CO)CO)cccc34)cc2)n1`, 39%; with `CCCC(CCC)NCCOC(=O)C(CC)c1ccccc1` (stereo not given), -35%. The value for `OCCc1ccc(-n2cnc3c(Nc4ccc(Cl)cc4)ncnc32)cc1` was -18%. Take `Cc1cccc(N2C(=O)c3ccccc3C2(c2ccccc2)N2CCCCC2)c1` (stereo not given): the growth inhibition was 2%.

`CCCCN(CCO)CCNc1ccc(C)c2sc3ccccc3c(=O)c12`: the growth inhibition was 17%. With `Cc1ccc(C)c(C(=O)CCN)c1` the figure was 6%; with `O=C1C(C(O)(C(F)(F)Cl)C(F)(F)Cl)CCCC1C(O)(C(F)(F)Cl)C(F)(F)Cl` (stereo not given), 79% (active). With `CC(C)c1cc2c(cc1O)C(O)C1(O)CCCC(C)(C)[C@H]1CC2` (stereo not given in full) the figure was -11%; with `CN(C)[C@@H]1C(=O)C(C(=O)NCNc2nc3n[nH]nc3c(=O)[nH]2)=C(O)[C@@]2(O)C(=O)C3=C(O)c4c(O)cccc4[C@@](C)(O)[C@H]3C[C@@H]12`, 1%; with `CCOC(=O)c1csc(=S)[nH]1`, 5%. The value for `CC(=O)[O-].O=C(N/N=C/c1ccccc1[O-])c1ccccc1.[Zn+2]` was -5%.

As for `Clc1ccc(C(CCOc2ccccc2Br)Cn2ccnc2)c(Cl)c1` (stereo not given), the growth inhibition was 68%. For the compound `CCCC(C)C/C(C)=C\C(C)(C)C1CC(=O)N(CC)C1=O` (stereo not given), the growth inhibition is 4%. With `CSC(SC)=C1C(=O)NC(Cc2ccccc2)C1=O` (stereo not given) the figure was 2%; with `CCCCCCSc1nc2ccc(N=Cc3ccccc3O)cc2s1`, 58%. The value for `Cc1cc(C(=O)O)c(C)c2c1sc1ccccc12` was -64%; that for `O=C(Nc1ccc(Cl)cc1)Nc1nnc2nc(C(C(=O)/C=C/c3ccccc3)c3nc4nnc(NC(=O)Nc5ccc(Cl)cc5)n4[nH]c3=O)c(=O)[nH]n12` was -8%. With `O=c1c(SSc2coc3ccccc3c2=O)coc2ccccc12` the figure was 42%. Consider `C[n+]1c(/C=C/c2ccc(N3CCCC3)cc2)sc2ccccc21`, for which the growth inhibition is 60%. The value for `CCC(C(c1ccc(Cl)cc1)c1ccc(Cl)c(Cl)c1)[N+](=O)[O-]` (stereo not given) was 4%; that for `O=C1OC(C2OC(=O)C(=O)C2C(=O)c2ccc([N+](=O)[O-])cc2)C(C(=O)c2ccc([N+](=O)[O-])cc2)C1=O` (stereo not given) was 11%. The value for `O=[N+]([O-])c1ccc(O)c(C2CCCCC2)c1` was 64%; that for `O=C1c2ccccc2C(=O)N1/N=C\c1ccccc1[N+](=O)[O-]` was -5%; that for `CC(C)(C)C(=O)CC(=O)C(F)(F)C(F)(F)C(F)(F)F.CC(C)(C)C(=O)CC(=O)C(F)(F)C(F)(F)C(F)(F)F.CC(C)(C)C(=O)CC(=O)C(F)(F)C(F)(F)C(F)(F)F.[Gd]` was 9%.

Regarding `Oc1ccc(N=Nc2ccccc2)cc1`, the growth inhibition was -1%. The value for `Cc1cc(NC(=S)SCc2ccc(F)cc2)ccc1Br` was 46%. For `OC(CN1CCc2ccccc2C1)c1ccc2ccccc2c1` (stereo not given), the growth inhibition is 26%. With `O=C1C=C/C(=C(/c2ccc(O)c(O)c2)c2ccccc2S(=O)(=O)O)C=C1O`, the growth inhibition is 5%. Consider `Cc1cc(N)c2cc(NC(=O)Nc3ccc4nc(C)cc(N)c4c3)ccc2n1`, for which the growth inhibition was 99% (active). In the case of `CC(=O)N/N=C1/CC[C@@]2(C)C(=CC[C@H]3C4CCC(C(C)CCCC(C)C)[C@@]4(C)CCC32)C1(C)C` (stereo not given in full), the growth inhibition was -11%. The value for `Cc1ncn(-c2ccccc2O)c1C` was -2%. In the case of `Oc1ccc(-c2nnc(-c3ccccc3)nn2)cc1`, the growth inhibition was -47%.
